PubChem BioAssay (EPA / NIEHS)
Several values for one entry are separate records, joined by “and”; a condition that tells them apart may be missing. Equal entries are not always repeated. Activity calls are given as the source filed them. The calls were made as follows: active = hit-call score of the fitted dose curve at least 0.9, where 1 is the maximum; inactive = score below 0.9.

Read-out: Matrix Metallopeptidase 9 (MMP9), MMP9 (gene 4318)
Assay: BSK_KF3CT_MMP9: BioMAP Diversity Plus: KF3CT Assay for Matrix Metallopeptidase 9 (MMP9) Biomarker Activity (AID 2283074)
Conditions: primary human keratinocytes with fibroblasts; actives raise or lower the signal
Protocol: BSK_KF3CT is a cell-based, multiplexed-readout assay that uses keratinocytes and foreskin fibroblasts, a human skin primary cell co-culture, with measurements taken at 24 hours after chemical dosing in a 96-well plate.BSK_KF3CT_MMP9 is an assay component measured in the BSK_KF3CT assay. It measures MMP-9 antibody related to regulation of gene expression using ELISA technology.Data from the assay component BSK_KF3CT_MMP9 was analyzed into 1 assay endpoint. This assay endpoint, BSK_KF3CT_MMP9, was analyzed with bidirectional fitting relative to DMSO as the negative control and baseline of activity. Using a type of binding reporter, gain or loss-of-signal activity can be used to understand changes in the signaling as they relate to the gene MMP9. Furthermore, this assay endpoint can be referred to as a primary readout, because this assay has produced multiple assay endpoints where this one serves a signaling function. To generalize the intended target to other relatable targets, this assay endpoint is annotated to the protease intended target family, where the subfamily is matrix metalloproteinase.
The levels of cell surface (or secreted, indicated by the prefix "s") biomarker endpoints were measured by ELISA. Overt cytotoxicity to cells in confluent adherent cultures (all systems other than the BT system) was assessed by measuring total protein levels using sulforhodamine B (SRB) staining in parallel cultures at the time of biomarker measurements, indicated as SRB endpoints. For proliferation assays for adherent cell types, individual cell types are cultured at sub-confluence and relative cell numbers quantified by SRB staining at time points optimized for each system (48 h: 3C and CASM3C systems; 72 h: BT and HDF3CGF systems; 96 h: SAg system). SRB was performed by staining cells with 0.1% SRB after fixation with 10% TCA and reading wells at 560 nm.Viability and proliferation of PBMC (T cells) was quantified by Alamar Blue reduction for the SAg and BT systems. For PBMC viability (referred to as PBMC Cytotoxicity within the assay endpoint names), cells were plated (75,000/well in a 96-well plate) and then chemical samples added for 1 h before addition of activators, SEB and TSST-1 (20 ng/mL final concentration each). Cells were incubated for 90 h. Then, Alamar Blue (20 uL/well) (Invitrogen, Cat DAL1100) was added for 6 h, and the plates were read with a fluorescence microplate reader at 546/580 nm (excitation/emission). For PBMC proliferation, cells were plated and activated as above but incubated for only 16 h prior to addition of Alamar Blue. Plates were read after 6 h.

**Q.** For `CCCCC1C(=O)N(c2ccccc2)N(c2ccccc2)C1=O`, which outcome is on record?
**A.** inactive

**Q.** Which outcome does the source give for `C1CNCCN1` here?
**A.** inactive

**Q.** With `C=C(C)C(=O)OCCCCCCCCCCCC` as the molecule, how does the outcome read?
**A.** inactive

**Q.** For `Fc1ccc(Br)cc1`, which outcome is on record?
**A.** inactive

**Q.** `CCCCCCC=O` was tested. Which outcome did it give?
**A.** inactive

**Q.** How did the outcome turn out when `Oc1ccccc1Cc1ccccc1O` was run?
**A.** inactive

**Q.** How did the outcome turn out when `CC/C=C\CCOC(=O)c1ccccc1O` was run?
**A.** inactive

**Q.** For `CC(C)CCCCCOC(=O)CS`, which outcome is on record?
**A.** inactive

**Q.** Which AC50 does the source give for `Oc1ccc(/C=C/c2cc(O)cc(O)c2)cc1` here?
**A.** 16 µM (active)

**Q.** `Nc1nc(N)nc(-c2ccccc2)n1` was tested. Which outcome did it give?
**A.** inactive

**Q.** How did the outcome turn out when `CCOC(=O)C1=NOC(c2ccccc2)(c2ccccc2)C1` was run?
**A.** inactive

**Q.** Which outcome does the source give for `O=C1CCCCCCCCCCCN1` here?
**A.** inactive

**Q.** With `CCCCCCCO` as the molecule, how does the outcome read?
**A.** inactive

**Q.** With `CCC1(C)C(=O)N(Cl)C(=O)N1Cl` (stereo not given) as the molecule, how does the outcome read?
**A.** inactive

**Q.** Which AC50 does the source give for `C=CC(=O)OCC(C)OCC(C)OCC(C)OC(=O)C=C` (stereo not given) here?
**A.** 14.7 µM (active)

**Q.** For `O=C(O)C(F)(F)C(F)(F)C(F)(F)C(F)(F)C(=O)O`, which outcome is on record?
**A.** inactive

**Q.** `CC=C(C)C=CC=C(C)C` was tested. Which AC50 did it give?
**A.** 20 µM (active)

**Q.** `c1ccc2c(c1)[nH]c1ccccc12` was tested. Which outcome did it give?
**A.** inactive

**Q.** How did the outcome turn out when `COC(OC)(C(=O)c1ccccc1)c1ccccc1` was run?
**A.** inactive

**Q.** With `c1ccc2sc(SSN3CCOCC3)nc2c1` as the molecule, how does the AC50 read?
**A.** 12.6 µM (active)

**Q.** How did the AC50 turn out when `COc1ccc(C(=O)c2ccccc2)c(O)c1` was run?
**A.** 20 µM (active)

**Q.** Which outcome does the source give for `Nc1ccc(C(=O)O)cc1` here?
**A.** inactive

**Q.** For `CC(C)C(=O)OCCc1ccccc1`, which outcome is on record?
**A.** inactive

**Q.** How did the outcome turn out when `CCCCCCCCCCCC(=O)N(C)CC(=O)O` was run?
**A.** inactive

**Q.** How did the AC50 turn out when `C=CC(=O)OCCCCCCOC(=O)C=C` was run?
**A.** 12.5 µM (active)

**Q.** `CCN1CN(CC)CN(CC)C1` was tested. Which outcome did it give?
**A.** inactive

**Q.** For `CCCCCCOC(=O)CCCCC(=O)OCCCCCC`, which outcome is on record?
**A.** inactive

**Q.** With `CCOC(=O)/C=C\C(=O)OCC` as the molecule, how does the outcome read?
**A.** inactive

**Q.** `C=CC(=O)NC(C)(C)C` was tested. Which outcome did it give?
**A.** inactive

**Q.** With `O=C(Oc1ccccc1)c1ccccc1C(=O)Oc1ccccc1` as the molecule, how does the outcome read?
**A.** inactive

**Q.** `O=C(Cl)c1c(Cl)c(Cl)c(C(=O)Cl)c(Cl)c1Cl` was tested. Which outcome did it give?
**A.** inactive

**Q.** `C[N+](C)(C)CCCNS(=O)(=O)C(F)(F)C(F)(F)C(F)(F)C(F)(F)C(F)(F)C(F)(F)C(F)(F)C(F)(F)F` was tested. Which AC50 did it give?
**A.** 30 µM (active) and 44.7 µM (active)

**Q.** Which outcome does the source give for `C=CCCCCCCCCC=O` here?
**A.** inactive

**Q.** For `Cc1ccc([N+](=O)[O-])cc1N`, which outcome is on record?
**A.** inactive

**Q.** Which outcome does the source give for `C=CC(=O)NCOCCCC` here?
**A.** inactive

**Q.** With `Oc1c(Cl)cc(Cl)c(Cl)c1Cl` as the molecule, how does the AC50 read?
**A.** 20 µM (active)

**Q.** For `Cc1c(O)cccc1O`, which outcome is on record?
**A.** inactive

**Q.** For `C=CC(=O)OCCCCCCCC(C)C`, which outcome is on record?
**A.** inactive

**Q.** Which outcome does the source give for `CCCCCCCCC(CO)CCCCCC` (stereo not given) here?
**A.** inactive

**Q.** `Nc1cccc(N)n1` was tested. Which outcome did it give?
**A.** inactive
